SMILES strings stand for the structures. The source made the active and inactive calls. The call rests on the fitted dose curve; in most records, active means well fitted curve in the direction sought with a large enough effect (not every such curve was filed as active); inconclusive means small, poorly fitted or top-dose-only effect, or effect the other way, or another doubt; inactive means no such curve, though single readings can be large or run the other way.

Sequence of Pyruvate kinase PKM (Homo sapiens) (P14618 whole entry, looked up): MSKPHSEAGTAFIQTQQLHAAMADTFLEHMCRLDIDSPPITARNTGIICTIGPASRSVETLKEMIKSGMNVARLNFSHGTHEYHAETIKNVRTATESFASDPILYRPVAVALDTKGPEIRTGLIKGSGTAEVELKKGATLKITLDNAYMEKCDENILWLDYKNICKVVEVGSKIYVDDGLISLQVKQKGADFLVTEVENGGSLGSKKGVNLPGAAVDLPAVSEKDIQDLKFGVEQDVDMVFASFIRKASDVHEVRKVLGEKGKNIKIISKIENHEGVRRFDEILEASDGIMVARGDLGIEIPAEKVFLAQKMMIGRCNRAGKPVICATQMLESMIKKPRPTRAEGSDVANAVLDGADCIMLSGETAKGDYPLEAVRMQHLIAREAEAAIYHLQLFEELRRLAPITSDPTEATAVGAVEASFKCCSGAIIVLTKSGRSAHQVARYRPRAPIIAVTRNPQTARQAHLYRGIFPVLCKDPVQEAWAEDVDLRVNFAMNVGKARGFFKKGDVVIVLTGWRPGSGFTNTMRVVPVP

The target of the experiment is Pyruvate kinase PKM (Homo sapiens) (UniProt P14618). Briefly: qHTS Assay for Activators of Human Muscle Pyruvate Kinase (AID 954). Particulars: purified human muscle pyruvate kinase, luciferase-coupled luminescence, 1 h; series mostly up to 57.5 µM. The protocol:
NIH Molecular Libraries Screening Centers Network [MLSCN]
NIH Chemical Genomics Center [NCGC]
Wael M. Rabeh, Lyudmila Nedyalkova and Hee-Wan Park [Structural Genomics Consortium, 100 College St. Toronto, Ontario, Canada]
Human pyruvate kinase muscle 2 enzyme was supplied as a highly purified (>95% pure) preparation by the Structural Genomics Consortium in Toronto (Ontario, Canada) and was assayed for its ability to generate ATP from ADP using phosphoenolpyruvate (PEP) as a substrate. ATP generation was detected in a coupled reaction by luciferase-mediated luminescence, an ATP-dependent process. Pyruvate kinase substrates, PEP and ADP, were present in the assay at Km and approximately […]-fold below Km respectively. The enzyme was assayed at an intermediate level of activity to screen for inhibitors and activators.
NCGC Assay Protocol Summary:
Three uL of substrate mix (final concentration, 50 mM imidazole pH 7.2, 50 mM KCl, 7 mM MgCl2, 0.5 mM PEP, 0.1 mM ADP, 0.01% Tween 20, 0.05% BSA) was dispensed into 1536 well plates. 23 nL of compound were delivered by a pin tool and 1 uL of enzyme mix (final concentration, 0.1 nM pyruvate kinase, 50 mM imidazole pH 7.2, 0.05% BSA) was added. Plates were incubated at room temperature for 1 hour. Two uL of detection and kinase stop mix (PKLight, Cambrex) was added, the plates centrifuged, and luminescence read by a ViewLux (Perkin Elmer) at 5 second exposure/plate. Data were normalized to the uninhibited and AC100 inhibition (no enzyme or 110 uM N-methyl-2,3-diphenyl-1,2,4-thiadiazol-5-imine; CID: 682802; LOPAC-S-4063). To monitor activation, 0.3 nM pyruvate kinase was included in one control column.
On to `C=C[C@@]1(C)CC(=O)[C@@]2(O)[C@@]3(C)[C@H](O)CCC(C)(C)[C@@H]3[C@H](O)[C@H](OC(C)=O)[C@]2(C)O1`, for which the call was inactive.

`N[C@H](CCCC(=O)O)C(=O)O`: the compound was classed as inactive.

Turning to `COC(=O)[C@H](N)Cc1ccc(Cl)cc1`, the result was inactive.

Take `C[C@@H]1O[C@@H](n2cc(F)c(=O)[nH]c2=O)[C@H](O)[C@@H]1O`: the call was inactive.

On to `O=C(O)CCC(=O)N1CCC[C@H]1C(=O)O`, for which the compound was called inactive.

Take `CCCCCCCCCCCCCCC/C=C\[C@H](O)[C@@H](NC(=O)CCCCCCCCCCCCC)OC` (tested in a mixture with another compound): the compound was classed as inactive.

Turning to `Cc1ccccc1N1CCN(S(=O)(=O)C[C@@]23CC[C@H](C[C@H]2NC(=O)[C@@H](N)CCS(C)(=O)=O)C3(C)C)CC1`, the compound was classed as inactive.

For the compound `O=C(O)CC[C@@H](NC(=O)c1ccccc1C(=O)O)C(=O)O`, the compound was called inactive.

`C=C(C)[C@@H]1CC=C(C(=O)O)CC1`: the call was inactive.

Regarding `Nc1ncnc2c1ncn2[C@@H]1O[C@@H](C(=O)NC2CC2)[C@H](O)[C@@H]1O`, the result was inactive.

Turning to `C[C@@H](C(=O)O)c1ccc(C[C@@H]2CCCC2=O)cc1`, the outcome was inactive.

Consider `COc1cc([C@H](O)CO)ccc1O`, for which the outcome was inactive.

Regarding `Cc1ccccc1CNc1ncnc2c1ncn2[C@@H]1O[C@@H](CO)[C@H](O)[C@@H]1O`, the compound was called inactive.

As to `C[C@@H](CN1CCC(Cc2ccccc2)CC1)[C@H](O)c1ccc(O)cc1`, the call was inactive.

Consider `CNC(=O)[C@@H]1O[C@@H](n2cnc3c(N)ncnc32)[C@@H](O)[C@H]1O`, for which the outcome was inactive.

As to `COc1cc([C@@H](O)CO)ccc1OS(=O)(=O)O`, the compound was classed as inactive.

As to `C[C@@H]1C(=O)N(C)C(=O)c2nc[nH]c21`, the call was inactive.

In the case of `CSc1nc(N)c2ncn([C@@H]3O[C@@H](COP(=O)(O)OP(=O)(O)O)[C@@H](O)[C@H]3O)c2n1`, the call was inactive.

As to `COc1ccccc1OC[C@H](O)CN1CCN(CC(=O)Nc2c(C)cccc2C)CC1`, the compound was classed as inactive.

Turning to `CC(C)C[C@H](NC(=O)[C@@H](O)[C@@H](N)Cc1ccccc1)C(=O)O`, the compound was called inactive.

As to `Nc1nc(Cl)nc2c1ncn2[C@@H]1O[C@@H](CO)[C@@H](O)[C@H]1O`, the result was inactive.

In the case of `C[C@@H](Cc1ccccc1)Nc1ncnc2c1ncn2[C@@H]1O[C@@H](CO)[C@H](O)[C@@H]1O`, the outcome was inactive.

Consider `COc1ccc(CCN(C)CCC[C@@](C#N)(c2cc(OC)c(OC)c(OC)c2)C(C)C)cc1OC`, for which the compound was called inactive.

Turning to `O=[N+]([O-])c1ccc(CSc2ncnc3c2ncn3[C@@H]2O[C@@H](CO)[C@@H](O)[C@H]2O)cc1`, the outcome was inactive.

`CSC(N)=NCCC[C@@H](N)C(=O)O`: the compound was called inactive.

On to `OC[C@@H]1O[C@@H](n2cnc3c(NC4CCCC4)ncnc32)[C@@H](O)[C@H]1O`, for which the result was inactive.

For the compound `N=c1ccn2c(n1)O[C@@H]1[C@@H](O)[C@H](CO)O[C@H]12`, the outcome was inactive.

Take `Nc1ncnc2c1nc(Sc1ccc(Cl)cc1)n2[C@@H]1O[C@H]2COP(=O)(O)O[C@@H]2[C@H]1O`: the compound was classed as inactive.

In the case of `CC(=O)[C@@H]1CC[C@@H]2[C@@H]3CC=C4C[C@H](OS(=O)(=O)O)CC[C@@]4(C)[C@H]3CC[C@]21C`, the compound was classed as inactive.

With `Nc1nc(Cl)nc2c1ncn2[C@@H]1O[C@@H](COP(=O)(O)OP(=O)(O)OP(=O)(O)O)[C@@H](O)[C@H]1O`, the compound was classed as inactive.

As for `CC1(C)CCC(NC(=O)[C@H](N)CCC(=O)O)CC1`, the call was inactive.

For the compound `CC1=C(C(=O)O)N2C(=O)[C@@H](NC(=O)[C@@H](N)C3=CCC=CC3)[C@@H]2SC1`, the outcome was inactive.

Turning to `Nc1nc(SCc2ccc([N+](=O)[O-])cc2)c2ncn([C@@H]3O[C@@H](CO)[C@@H](O)[C@H]3O)c2n1`, the outcome was inactive.

Consider `CNc1ncnc2c1ncn2[C@H]1C[C@@H](OP(=O)(O)O)[C@H](COP(=O)(O)O)O1`, for which the compound was called inactive.

For the compound `C=CCN1CCc2c(cc(O)c(O)c2Cl)[C@H](c2ccccc2)C1`, the outcome was inactive.

With `Oc1ccc([C@@H]2CNCCc3c2cc(O)c(O)c3Cl)cc1`, the compound was called inactive.

For `Nc1c2c(nc3ccccc13)CCC[C@H]2O`, the compound was classed as inactive.

As to `CC[C@@H](CO)Nc1nc(NCc2ccccc2)c2ncn(C(C)C)c2n1`, the compound was classed as inactive.

On to `O=C(O)/C=C\[C@H](O)c1ccc(Cl)cc1`, for which the outcome was inactive.

For `C[C@@H]1C[C@@H]2[C@H]3CCC4=CC(=O)C=C[C@]4(C)[C@]3(Cl)[C@@H](O)C[C@@]2(C)[C@@]1(O)C(=O)CO`, the compound was classed as inactive.

The record behind these values is PubChem BioAssay (NCATS).
